# A number with no mark means an inactive call. Results filed as inconclusive are left out. Where a call stands in place of a potency, no number is given. Calls of active or inactive are those of the source. Unless noted, the call rests on the fitted dose curve; in most records, active means well fitted curve in the direction sought with a large enough effect in the repeat runs; inconclusive means weak or mixed curves; inactive means no such curve, though single readings can be large; an effect the other way counts as inactive or inconclusive.
# How the values were obtained:
# [1] = qHTS assay to identify small molecule antagonists of the constitutive androstane receptor (CAR) signaling pathway - cell viability counter screen (AID 1224837); further: nearly all actives have a fitted effect of over 45% in size
# In short: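 Read-out: CellTiter-Fluor fluorescence after 23 hr at 37 C/5% CO2. Cells: HepG2 double-stable for hCAR and CYP2B6-2.2kb. Compounds tested at 15 concentrations in the presence of CITCO, final concentration 50 nM.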
# [2] = qHTS assay to identify small molecule antagonists of the estrogen related receptor signaling pathway with the pleiotropic PPARgamma coactivator (PGC) from Tox21 10K library - cell viability counter screen (AID 1224840; active means well fitted cell-killing curve with a large enough effect in the repeat runs, not every such curve was filed as active; further: nearly all actives have a fitted effect of over 40% in size)
# In short: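 Fluorescence read-out of CellTiter-Fluor viability reagent, added after cells had been exposed to compound in DMSO for 17.5 h at 37 C; 30 min development at 37 C/5% CO2. Cells: PGC/ERR line, 2,000/well.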
# [3] = biological target: Thyrotropin receptor (Homo sapiens) (UniProt P16473); test: qHTS assay to identify small molecule agonists of the thyroid stimulating hormone receptor (TSHR) signaling pathway (AID 1224843; calls by dose curve; further: nearly all actives have a fitted effect of over 45% in size)
# In short: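 Agonist-mode screen: TSHR HEK293 cells received test chemicals for half an hour at room temperature, then HTRF cAMP detection reagents for one hour prior to fluorescence measurement. Each chemical ran as a 15-concentration series, triplicated.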
# [4] = qHTS assay to identify small molecule agonists of the hypoxia (HIF-1) signaling pathway - cell viability counter screen (AID 1224844; calls by dose curve; further: nearly all actives have a fitted effect of over 50% in size; further: potency means the concentration at half of the fitted maximal effect)
# In short: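 CellTiter-Glo luminescence read-out, 30 min RT, taken in the same wells as the beta-lactamase HRE reporter assay; HRE-bla ME-180 cells, 0.5% dialyzed FBS, 17 hr compound treatment at 37C, 5% CO2.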
# [5] = qHTS assay to identify small molecule agonists of H2AX (AID 1224845; active means well fitted activation curve with a large enough effect in the signal ratio in the repeat runs, not every such curve was filed as active; the % refers to the signal ratio)
# In short: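 Wild-type CHO-K1 cells, plated overnight, exposed 3hr at 37C to 15 concentrations (0.76% DMSO final). Lysed, then HTRF anti-pH2AX (S139) cryptate and anti-H2AX-d2 antibodies, 24 hr room temperature; 665/620 nm emission read.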
# [6] = qHTS assay to identify small molecule agonists of H2AX - cell viability counter screen (AID 1224847; calls by dose curve; further: top concentration of the series differs between compounds; nearly all actives have a fitted effect of over 30% in size)
# In short: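 Viability of CHO-K1 (wild type) cells after 3 hr compound exposure was measured by CellTiter-Glo luminescence.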
# [7] = qHTS RealTime-Glo MT Cell Viability Assay in HepG2 cells - 24 hour (AID 1224867); further: nearly all actives have a fitted effect of over 50% in size
# In short: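 Real-time, nonlytic viability: 600 HepG2 cells/well mixed with NanoLuc enzyme plus prosubstrate; 5 h settle, compound (DMSO) added by pintool; luminescence monitored over 40 h at 37 C.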
# [8] = qHTS RealTime-Glo MT Cell Viability Assay in HEK293 cells - 32 hour (AID 1224868); further: top concentration of the series differs between compounds; nearly all actives have a fitted effect of over 50% in size
# In short: (§1)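 Cells + reagent dispensed (600 cells/well, HEK293) → 5 h at 37 C/5% CO2 → 23 nL compound in DMSO pinned → 40 h at 37 C → luminescence read at 0, 8, 16, 24, 32, 40 h.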
# [9] = A CellTox Green Cytotoxicity Assay to monitor cytotoxicity in HEK293 cells - 0 hour (AID 1224869); further: nearly all actives have a fitted effect of over 50% in size
# In short: (§2)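 Read-out: fluorescence of a cell-impermeant cyanine dye staining DNA of dead cells, proportional to cytotoxicity. HEK293, 600 cells/well with reagent, compound (23 nL DMSO) added after 5 h; reads at 0, 8, 16, 24, 32, 40 h.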
# [10] = qHTS RealTime-Glo MT Cell Viability Assay in HepG2 cells - 40 hour (AID 1224870); further: nearly all actives have a fitted effect of over 50% in size; further: potency means the concentration at half of the fitted maximal effect
# In short: (§3)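 HepG2 cells (600/well) mixed with RealTime-Glo MT reagent, settled 5 h at 37 C/5% CO2 before compound addition. Nonlytic NanoLuc luminescence from viable-cell prosubstrate reduction read repeatedly during 40 h treatment at 37 C.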
# [11] = A CellTox Green Cytotoxicity Assay to monitor cytotoxicity in HEK293 cells - 40 hour (AID 1224871); further: nearly all actives have a fitted effect of over 45% in size; further: potency means the concentration at half of the fitted maximal effect
# In short: as §2
# [12] = qHTS RealTime-Glo MT Cell Viability Assay in HEK293 cells - 16 hour (AID 1224872)
# In short: as §1
# [13] = qHTS RealTime-Glo MT Cell Viability Assay in HepG2 cells - 8 hour (AID 1224873); further: nearly all actives have a fitted effect of over 55% in size
# In short: as §3
# [14] = biological target: Nuclear receptor subfamily 1 group I member 3 (Homo sapiens) (UniProt Q14994); test: qHTS assay to identify small molecule agonists of the constitutive androstane receptor (CAR) signaling pathway (AID 1224839);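 further: HepG2 cells stably carrying human CAR and a CYP2B6 luciferase reporter; nearly all actives have a fitted effect of over 15% in size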
# In short: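 Stable hCAR/CYP2B6-2.2kb HepG2 line in DMEM with 10% FBS; compounds (15 concentrations) and 0.75 uM PK11195 final, 24 h at 37 C/5% CO2, then ONE-Glo luminescence after 30 min.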
# [15] = qHTS assay to identify small molecule agonists of the hypoxia (HIF-1) signaling pathway (AID 1224846; active means well fitted activation curve with a large enough effect in the signal ratio in the repeat runs, not every such curve was filed as active; the % refers to the signal ratio)
# In short: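 Beta-lactamase FRET read-out (CCF4-AM substrate) from ME-180 cells carrying an HRE-driven bla reporter, after 17 hrs compound exposure at 37C/5% CO2. Cells were seeded at 2,000 per well in 0.5% dialyzed FBS medium and preincubated 5 hrs.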
# [16] = qHTS assay to identify small molecule antagonists of the estrogen related receptor signaling pathway with the pleiotropic PPARgamma coactivator (PGC) from Tox21 10K library (AID 1224841; call rule not given here)
# In short: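 Luminescence read-out (One-Glo luciferase reagent, 30 min at room temperature) from PGC/ERR cells exposed to DMSO-dissolved test compounds for 18 h at 37 C; cells, 2,000 per well, had been preincubated 6 h before compound transfer.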
# [17] = qHTS assay to identify small molecule agonists of the estrogen related receptor signaling pathway with the pleiotropic PPARgamma coactivator (PGC) from Tox21 10K library (AID 1224842); further: nearly all actives have a fitted effect of over 15% in size; further: potency means the concentration at half of the fitted maximal effect
# In short: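 PGC/ERR reporter cell line, 2,000 cells per well, incubated 6 h at 37 C before 23 nL compound in DMSO was added. After 18 h at 37 C, One-Glo luminescence read following 30 min at room temperature.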
# [18] = qHTS assay to identify small molecule agonists of the estrogen related receptor (ERR) signaling pathway from Tox21 library (AID 1224849; calls by dose curve; further: nearly all actives have a fitted effect of over 15% in size); details: ERR reporter cell line, ONE-Glo luciferase, 18 h; at 92.4 µM (top of the series) unless noted
# In short: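 Luminescence readout (ONE-Glo, 30 min RT) after 18 h compound exposure at 37 C of NTP-supplied ERR reporter cells; cells were plated 6 h before compound addition by pin tool.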
# [19] = qHTS assay to identify small molecule antagonists of the estrogen related receptor (ERR) signaling pathway from Tox21 library (AID 1224848); further: nearly all actives have a fitted effect of over 50% in size; further: potency means the concentration at half of the fitted maximal effect
# In short: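 Quantitative high-throughput format: ERR reporter cells (2,000/well) pre-incubated 6 h, treated 18 h at 37 C with compounds in DMSO alongside positive and negative controls, then read by ONE-Glo luminescence.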
# Chain of Nuclear receptor subfamily 1 group I member 3 (Homo sapiens) (Q14994 whole entry, looked up): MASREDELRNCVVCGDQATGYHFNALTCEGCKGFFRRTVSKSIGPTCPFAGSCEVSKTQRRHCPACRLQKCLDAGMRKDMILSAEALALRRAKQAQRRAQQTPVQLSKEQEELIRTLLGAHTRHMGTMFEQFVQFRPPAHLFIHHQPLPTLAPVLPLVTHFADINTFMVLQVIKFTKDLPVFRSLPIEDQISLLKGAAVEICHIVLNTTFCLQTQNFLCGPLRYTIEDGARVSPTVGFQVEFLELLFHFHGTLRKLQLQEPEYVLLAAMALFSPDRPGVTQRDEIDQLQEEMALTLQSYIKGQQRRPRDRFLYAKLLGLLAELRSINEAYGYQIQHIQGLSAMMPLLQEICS
# Chain of Thyrotropin receptor (Homo sapiens) (P16473 whole entry, looked up): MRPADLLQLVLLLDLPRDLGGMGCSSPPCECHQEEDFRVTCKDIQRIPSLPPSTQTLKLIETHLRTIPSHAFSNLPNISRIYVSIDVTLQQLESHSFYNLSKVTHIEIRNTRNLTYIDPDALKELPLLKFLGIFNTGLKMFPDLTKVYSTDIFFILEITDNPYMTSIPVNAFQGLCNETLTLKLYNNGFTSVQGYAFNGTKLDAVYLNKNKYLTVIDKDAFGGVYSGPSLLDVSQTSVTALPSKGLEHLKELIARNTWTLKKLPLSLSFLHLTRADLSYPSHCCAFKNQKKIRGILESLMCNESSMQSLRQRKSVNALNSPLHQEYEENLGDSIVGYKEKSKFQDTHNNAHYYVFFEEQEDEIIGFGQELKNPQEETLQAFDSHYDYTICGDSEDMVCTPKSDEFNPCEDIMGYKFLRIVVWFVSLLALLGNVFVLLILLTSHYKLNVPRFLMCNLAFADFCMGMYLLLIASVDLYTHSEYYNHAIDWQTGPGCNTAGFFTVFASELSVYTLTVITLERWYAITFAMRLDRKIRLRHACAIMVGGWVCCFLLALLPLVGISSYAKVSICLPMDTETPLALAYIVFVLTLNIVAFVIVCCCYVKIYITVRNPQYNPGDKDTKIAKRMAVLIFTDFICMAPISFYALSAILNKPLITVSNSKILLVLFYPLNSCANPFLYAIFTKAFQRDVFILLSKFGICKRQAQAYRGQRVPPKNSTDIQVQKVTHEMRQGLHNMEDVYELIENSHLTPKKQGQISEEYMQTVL
Structure (SMILES),Potency [1],Potency [2],Potency [3],Potency [4],Potency [5],Potency [6],Potency [7],Potency [8],Potency [9],Potency [10],Potency [11],Potency [12],Potency [13],Potency [14],outcome [15],Potency [16],Potency [17],"activity change, positive = activation [18]",Potency [19]
CC(C)=CCCC(C)CC=O (stereo not given),inactive,inactive,inactive,inactive,inactive,inactive,inactive,inactive,inactive,inactive,inactive,inactive,inactive,–,–,–,–,–,–
O=C(O)c1cn(C2CC2)c2cc(Cl)c(F)cc2c1=O,inactive,inactive,inactive,inactive,inactive,inactive,inactive,–,–,inactive,–,–,inactive,inactive,inactive,–,–,–,–
CCCCOCCOCCOCCOCCO,inactive,inactive,inactive,inactive,inactive,inactive,inactive,inactive,inactive,inactive,inactive,inactive,inactive,–,inactive,–,–,–,–
O=C(O)Cc1sc(-c2ccccc2)nc1-c1ccc(Cl)cc1,inactive,inactive,inactive,–,–,inactive,inactive,inactive,inactive,inactive,inactive,inactive,inactive,–,inactive,inactive,inactive,-15.3% [at 42.5 µM],–
Nc1ccc(C(=O)N2CC3CC(CN(Cc4ccccc4)C3)C2)cc1,inactive,inactive,inactive,inactive,inactive,inactive,inactive,inactive,inactive,inactive,inactive,inactive,inactive,inactive,–,–,inactive,-11% [at 42.5 µM],inactive
CCCCCOC(=O)COc1cc(N2C(=O)C3=C(CCCC3)C2=O)c(F)cc1Cl,inactive,inactive,inactive,inactive,–,–,inactive,inactive,inactive,inactive,inactive,inactive,inactive,–,inactive,–,–,–,–
CC(=O)O[C@@H]1C(=O)O[C@@H]2[C@H]1OC(=O)[C@@H]2OC(C)=O,inactive,inactive,inactive,inactive,inactive,inactive,inactive,inactive,inactive,inactive,inactive,inactive,inactive,–,inactive,–,–,–,–
CNCC[C@@H](Oc1ccccc1C)c1ccccc1,inactive,–,inactive,inactive,–,inactive,inactive,inactive,inactive,inactive,inactive,inactive,inactive,inactive,–,–,inactive,-15.2% [at 42.5 µM],–
CCN(CC)CCNC(C(=O)OCCC(C)C)c1ccccc1 (stereo not given),inactive,inactive,inactive,–,inactive,–,inactive,inactive,inactive,inactive,inactive,inactive,inactive,inactive,inactive,inactive,–,0.0727% [at 42.5 µM],inactive
CC(=O)N(O)CCCCCNC(=O)CCC(=O)N(O)CCCCCNC(=O)CCC(=O)N(O)CCCCCN,inactive,inactive,–,inactive,–,inactive,inactive,–,inactive,inactive,inactive,inactive,inactive,–,inactive,–,inactive,-34.7% [at 42.5 µM],26.6 µM (active)
O=C(O)COC(=O)Cc1ccccc1Nc1c(Cl)cccc1Cl,inactive,inactive,inactive,inactive,inactive,inactive,inactive,inactive,inactive,inactive,inactive,inactive,inactive,–,inactive,inactive,inactive,1.12% [at 42.5 µM],inactive
CC(C)(C)c1ccc(OCC2CO2)cc1 (stereo not given),inactive,inactive,inactive,inactive,–,–,inactive,inactive,inactive,inactive,50 µM (active),inactive,inactive,–,inactive,inactive,inactive,3.37%,inactive
Nc1ccc(C(=O)Nc2ccccc2N)cc1,inactive,inactive,inactive,12 µM (active),–,inactive,inactive,–,inactive,13.4 µM (active),inactive,–,inactive,inactive,inactive,–,11.9 µM (active),21.9% [at 42.5 µM] (active),inactive
S=C(S)NCCNC(=S)S,inactive,inactive,inactive,inactive,inactive,inactive,inactive,inactive,inactive,inactive,inactive,inactive,inactive,–,inactive,–,–,–,–
CC(=O)Nc1ccc(/C=N/NC(N)=S)cc1,inactive,–,inactive,inactive,–,inactive,inactive,inactive,inactive,inactive,inactive,inactive,inactive,inactive,inactive,–,–,–,–
COC(=O)CSc1cc(N=c2sc(=O)n3n2CCCC3)c(F)cc1Cl,inactive,inactive,inactive,inactive,inactive,inactive,inactive,inactive,inactive,inactive,inactive,inactive,inactive,inactive,inactive,–,–,–,–
SC1CCCC1,inactive,inactive,inactive,inactive,inactive,inactive,inactive,inactive,inactive,inactive,inactive,inactive,inactive,–,inactive,–,–,–,–

# From PubChem BioAssay (Tox21)
